From PubChem BioAssay AID1159580 (chemical genetic matrix, 2015)
“And” between values parts separate entries of the source, which are not always exact repeats. Equal values may be shown once. Out of some 5,500 compounds screened, about 2,000 (36%) were called active. About 18% were inconclusive and are not listed. Cut-off read from the data, not from the text of the source: active = normalized growth mostly below about 0.91 (no sharp cut-off); inconclusive = no clear call, values can overlap the other calls; inactive = mostly above about 0.92. The list shows a part of the results.

Experiment: chemical genetic growth profiling, strain panel (AID 1159580);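 note: tested at 20 µM; growth read once vehicle control cultures reached saturation at 30 °C; 1 = growth at the plate median or of vehicle wells; lower values mean less growth of the strain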
Conditions: S. cerevisiae deletion strains, growth OD

Measured: normalized growth

C[C@]12C=CC(=O)C=C1CCC1C2[C@@H](O)C[C@@]2(C)C1CC[C@]2(O)C(=O)CO (stereo not given in full)
inactive: locus YAL021C, strain ccr4, stronger effect = lower value 1 | locus YAL026C, strain drs2, stronger effect = lower value 0.992 | locus YAL030W, strain snc1, stronger effect = lower value 0.993 | locus YBL061C, strain skt5, stronger effect = lower value 0.999 | locus YBR009C, strain hhf1, stronger effect = lower value 0.993 | locus YBR021W, strain FUR4, stronger effect = lower value 0.979 | locus YBR023C, strain chs3, stronger effect = lower value 1 | locus YBR171W, strain sec66, stronger effect = lower value 1.01 | locus YBR229C, strain ROT2, stronger effect = lower value 0.99 | locus YBR231C, strain swc5, stronger effect = lower value 0.991 | locus YBR279W, strain paf1, stronger effect = lower value 1 | locus YCL011C, strain gbp2, stronger effect = lower value 1.01 | locus YCL016C, strain dcc1, stronger effect = lower value 0.988 | locus YCL029C, strain bik1, stronger effect = lower value 0.985 | locus YCL061C, strain MRC1, stronger effect = lower value 1.01 | locus YCL069W, strain vba3, stronger effect = lower value 0.981 | locus YCR088W, strain abp1, stronger effect = lower value 0.994 | locus YDL005C, strain med2, stronger effect = lower value 0.999 | locus YDL035C, strain GPR1, stronger effect = lower value 0.998 | locus YDL040C, strain nat1, stronger effect = lower value 0.995 | locus YDL074C, strain BRE1, stronger effect = lower value 1.01 | locus YDL101C, strain DUN1, stronger effect = lower value 0.99 | locus YDL134C, strain PPH21, stronger effect = lower value 0.986 | locus YDL185W, strain tfp1, stronger effect = lower value 0.974 | locus YDL192W, strain arf1, stronger effect = lower value 0.985 | locus YDR001C, strain nth1, stronger effect = lower value 0.997 | locus YDR069C, strain doa4, stronger effect = lower value 0.996 | locus YDR101C, strain arx1, stronger effect = lower value 0.983 | locus YDR137W, strain rgp1, stronger effect = lower value 1.03 | locus YDR150W, strain NUM1, stronger effect = lower value 0.998 | locus YDR159W, strain sac3, stronger effect = lower value 1 | locus YDR162C, strain NBP2, stronger effect = lower value 0.992 | locus YDR195W, strain ref2 0.969 | locus YDR297W, strain sur2, stronger effect = lower value 0.99 | locus YDR318W, strain mcm21, stronger effect = lower value 0.979 | locus YDR334W, strain swr1, stronger effect = lower value 0.992 | locus YDR335W, strain msn5, stronger effect = lower value 0.996 | locus YDR388W, stronger effect = lower value 0.98 | locus YDR392W, strain spt3, stronger effect = lower value 0.953 | locus YDR502C, strain sam2, stronger effect = lower value 0.992 | locus YEL003W, strain gim4, stronger effect = lower value 0.982 | locus YEL037C, strain rad23, stronger effect = lower value 0.989 | locus YEL061C, strain CIN8 (second series), stronger effect = lower value 0.99 | locus YEL061C, strain CIN8, stronger effect = lower value 0.997 | locus YER015W, strain faa2, stronger effect = lower value 1 | locus YER016W, strain bim1, stronger effect = lower value 1 | locus YER110C, stronger effect = lower value 0.975 | locus YER111C, strain swi4, stronger effect = lower value 0.999 | locus YER155C, strain BEM2 (second series), stronger effect = lower value 1.01 | locus YER155C, strain BEM2, stronger effect = lower value 0.978 | locus YER167W, strain BCK2, stronger effect = lower value 0.987 | locus YFR010W, strain ubp6, stronger effect = lower value 0.997 | locus YGL078C, strain dbp3, stronger effect = lower value 0.998 | locus YGL086W, strain mad1, stronger effect = lower value 1 | locus YGL167C, strain pmr1, stronger effect = lower value 1.01 | locus YGL173C, strain kem1, stronger effect = lower value 0.989 | locus YGL227W, strain vid30, stronger effect = lower value 0.993 | locus YGL240W, strain doc1, stronger effect = lower value 0.99 | locus YGL248W, strain PDE1, stronger effect = lower value 0.99 | locus YGL253W, strain hxk2, stronger effect = lower value 0.991 | locus YGR135W, strain pre9, stronger effect = lower value 0.995 | locus YGR229C, strain SMI1, stronger effect = lower value 0.993 | locus YGR252W, strain gcn5, stronger effect = lower value 1.06 | locus YHR013C, strain ard1, stronger effect = lower value 1.01 | locus YHR027C, strain rpn1, stronger effect = lower value 0.995 | locus YHR030C, strain SLT2, stronger effect = lower value 0.992 and 1.01 | locus YHR079C, strain IRE1 (second series), stronger effect = lower value 0.977 | locus YHR079C, strain IRE1, stronger effect = lower value 1 | locus YHR094C, strain hxt1, stronger effect = lower value 0.978 | locus YHR129C, strain ARP1, stronger effect = lower value 1.02 | locus YHR142W, strain chs7, stronger effect = lower value 0.99 | locus YHR200W, strain rpn10, stronger effect = lower value 0.981 | locus YIL066C, strain RNR3, stronger effect = lower value 0.989 | locus YIL073C, strain SPO22, stronger effect = lower value 0.946 | locus YIL125W, strain kgd1, stronger effect = lower value 0.982 | locus YIR030C, strain dcg1, stronger effect = lower value 0.984 | locus YJL092W, strain hpr5, stronger effect = lower value 0.995 | locus YJL095W, strain BCK1 (second series), stronger effect = lower value 1 | locus YJL095W, strain BCK1, stronger effect = lower value 1.01 | locus YJL115W, strain asf1, stronger effect = lower value 0.99 | locus YJL129C, strain trk1, stronger effect = lower value 0.977 | locus YJL134W, strain LCB3, stronger effect = lower value 0.988 | locus YJL154C, strain vps35, stronger effect = lower value 0.998 | locus YJL164C, strain tpk1, stronger effect = lower value 0.989 | locus YJL166W, strain qcr8, stronger effect = lower value 0.979 | locus YJL168C, strain set2, stronger effect = lower value 0.983 | locus YJL187C, strain SWE1 (second series), stronger effect = lower value 0.984 | locus YJL187C, strain SWE1, stronger effect = lower value 0.991 | locus YJR043C, strain POL32, stronger effect = lower value 0.998 | locus YJR066W, strain TOR1, stronger effect = lower value 0.942
